We go through 40 compounds from PubChem BioAssay (NCI).

The panel holds about 83,000 compounds, 20% with a hit somewhere; the sample as a whole holds those more often.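 Activity criterion: percent growth below 10, measured after cells in 96-well plates were exposed to a single compound concentration for 48 hours.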 Activity calls are given as the source filed them.

This assay deals with NCI-H226 lung. Nature of the assay: NCI-60 one-dose screen, 48 h (100 = growth as untreated, 0 = no growth, -100 = all killed). The note with it: 10 µM unless noted.
With `Clc1cccc(Nc2ncnc3ccc(-c4cnc5[nH]ccc5c4)cc23)c1`, the growth was 80% (inactive).

For `Nc1cc(C(=O)NC[C@H]2CN(c3ccc(N4CCC(C(=O)O)CC4)cc3)C(=O)O2)ccc1Cl`, the growth was 100% (inactive).

As for `N#CSCC1CC(O)(c2ccccc2)CC(c2ccc(F)cc2)O1` (stereo not given), the growth was -7.79% (active).

Take `CCOC(=O)c1ccc2c(c1)nc(-c1ccccc1)n2C1CCCCC1`: the growth is 120% (inactive).

On to `Cc1cn(-c2cc(NC(=O)c3cncc(C#Cc4cnc(N)c5ncccc45)c3)cc(C(F)(F)F)c2)cn1`, for which the growth was 45.7% (inactive).

As for `CCN(CC)Cc1cc(C=C2C(=O)NC(=S)NC2=O)cc(OC)c1O`, the growth is 107% (inactive).

As to `COc1cc(/C=C/C(=O)c2ccc(F)cc2)ccc1OCCCCOc1ccc(/C=C/C(=O)c2c(C)nc3ccccc3c2C)cc1OC`, the growth was 69.4% (inactive).

Turning to `O=C1/C(=C/c2cccc(F)c2)CN(C(=O)C(Cl)Cl)C/C1=C\c1cccc(F)c1`, the growth is 0.29% (active).

Turning to `N#Cc1ccc(O)c(C2=NCC(c3ccccc3)O2)c1` (stereo not given), the growth is 68% (inactive).

Take `N=C(N)c1ccc(-c2ccc(-c3ccccc3)o2)cc1`: the growth was -26.4% (active).

`COC12C=C/C(=C(/C(=O)OCc3ccncc3)C(=O)CCCCCCCCC3(OC)C=C/C(=C(/C(=O)OCc4ccncc4)C(=O)CCCCCCCC1)O3)O2`: the growth was -64.7% (active).

As to `COC(=O)/C=C1/SC(=Nc2cccc(OC)c2)N(CCc2c[nH]c3ccc(O)cc23)C1=O`, the growth is 89.6% (inactive).

Take `Cn1ccnc1C(=O)/C=C/c1ccc(CC(=O)Nc2cc(C(F)(F)F)cc(C(F)(F)F)c2)cc1`: the growth is 91.4% (inactive).

For the compound `CS(=O)(=O)Nc1cc(-c2ccc3ncnc(Nc4ccc5c(cnn5Cc5ccc(F)cc5)c4)c3c2)cnc1Cl`, the growth was 66.8% (inactive).

`CCSc1nc2scc(C)c2c(=O)[nH]1`: the growth was 99.2% (inactive).

For the compound `Fc1cccc(Oc2ccc(Nc3ncnc4ccc(OCCCN5CCOCC5)cc34)cc2Cl)c1`, the growth was 88.1% (inactive).

As for `O=C(Nc1cccc2ccccc12)NC1CC1`, the growth was 99.9% (inactive).

As to `Clc1ccc2c(NC3CCC(N4CCOCC4)CC3)ccnc2c1` (stereo not given), the growth is 68.9% (inactive).

As for `Cc1cc(N2CCN(CCNc3ccnc4cc(Cl)ccc34)CC2)nc(N2CCOCC2)n1`, the growth was 79.5% (inactive).

Regarding `c1cnc2c(-c3nc4ccc5[nH]ncc5c4c4c3CCCC4)c[nH]c2c1`, the growth is 42.6% (inactive).

On to `O=C(O)c1ccc(-n2cc(/C=N/Nc3ccccc3)c(-c3ccc(F)cc3F)n2)cc1`, for which the growth was 84.2% (inactive).

Turning to `C=C(CBr)[C@@H]1CC[C@]2(C(=O)O)CC[C@]3(C)[C@H](CC[C@@H]4[C@@]5(C)CCC(=O)C(C)(C)[C@@H]5CC[C@]43C)[C@@H]12`, the growth was 73.2% (inactive).

Consider `O=C(CSC(=S)n1cnnc1)NC(=O)c1ccccc1`, for which the growth was 100% (inactive).

`CC(C)(C)CC(C)(C)NC(=O)Nc1ncccc1OCc1ccccc1`: the growth was 91.6% (inactive).

Regarding `Oc1ccc(Cl)cc1/C=N\NC(=S)N/N=C/c1cc(Cl)ccc1O`, the growth is 32.5% (inactive).

As for `CCc1ncnc2c1ccn2C(C)c1ccc(OC)c(F)c1` (stereo not given), the growth was 77.2% (inactive).

Turning to `C/C(=N\O)c1ccc(Cl)cc1`, the growth is 106% (inactive).

As for `CN(C)CCNC(=O)c1cc2c3cc(Cl)ccc3[nH]c2c2ncccc12`, the growth was 25% (inactive).

As to `O=C(/C=C/c1ccco1)Nc1ncc(Cc2cccc(C(F)(F)F)c2)s1`, the growth was 33.2% (inactive).

In the case of `Cc1cc(S(=O)(=O)/N=C(\N)n2nc(C)c(C)c2C)c(SCc2ccccc2)cc1Cl`, the growth was 78.6% (inactive).

Regarding `CN(c1cc2ncc(=O)[nH]c2cc1NC(N)=NCc1ccc(Cl)cc1)C1CCCCC1`, the growth was 72.8% (inactive).

`COc1cc(-c2nc3sccn3c2-c2ccnc(NCCNS(=O)(=O)c3ccccc3)n2)ccc1F`: the growth was 41.2% (inactive).

In the case of `O=C(Nc1cccc(-c2ccc(N3CCOCC3)nn2)c1)Nc1cccc(C(F)(F)F)c1`, the growth is 61.8% (inactive).

As for `COCCNC(=O)Nc1ccc2nc(-c3cccs3)c(-c3cccs3)nc2c1`, the growth was 92.8% (inactive).

Consider `O=C1/C=C/[C@@H](O)[C@@H]2C[C@@H](O)C[C@H]2/C=C/CCC[C@H](CCc2ccccc2)O1`, for which the growth is -28.6% (active).

With `CC(=O)Oc1ccc(/C(=C(\C)c2ccc(Cl)cc2)c2ccc(OCCN3CCCCC3)cc2)cc1`, the growth is 70.7% (inactive).

As for `N#Cc1nc(-c2ccc(F)cc2)oc1S(=O)(=O)N1CCOCC1`, the growth is 81.7% (inactive).

For `C#CCNC(=O)[C@H](CC)[C@H]1CC[C@H](C)[C@H]([C@@H](C)[C@H](O)[C@H](C)C(=O)[C@H](CC)C2O[C@]3(C=CC(=O)[C@]4(CC[C@@](C)([C@H]5CC[C@](O)(CC)[C@H](C)O5)O4)O3)[C@H](C)C[C@@H]2C)O1` (stereo not given in full), the growth was 57.7% (inactive).

For `COc1ccc(CNc2c3ccccc3nc3ccccc23)cc1`, the growth was 51.4% (inactive).

For the compound `Clc1cc(Cl)c(Cl)c(-c2nnc(SCc3ccncc3Br)o2)c1`, the growth is 98% (inactive).
